This note sets out measurements from PubChem BioAssay (EPA / NIEHS).

Records with an inconclusive call do not appear. Active and inactive are the calls of the source. Rule for the calls: active = hit-call score of the fitted dose curve at least 0.9, where 1 is the maximum; inconclusive = response in the unintended direction; inactive = score below 0.9.

For test [1], the target named is human AMP-activated Protein Kinase, alpha 1 (AMPKa1), PRKAA1 (gene 5562) (UniProt Q13131). The experiment in a line: NVS_ENZ_hAMPKa1: NovaScreen (NVS) Enzymatic Assay for human AMP-activated Protein Kinase, alpha 1 (AMPKa1) (AID 2283130). In a few lines:
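Compounds were screened in duplicate at 25 uM, and those reaching ~30% inhibition were titrated up to 50 uM. The enzyme was recombinant human AMPKα1, and kinase turnover was read by fluorescence/mobility shift 1 h post-dosing as loss of signal versus DMSO.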

Test [2] addresses human Aurora Kinase A - serine/threonine-protein Kinase 6 (AurA), AURKA (gene 6790) (UniProt O14965). Briefly: NVS_ENZ_hAurA: NovaScreen (NVS) Enzymatic Assay for human Aurora Kinase A - serine/threonine-protein Kinase 6 (AurA) (AID 2283142). In a few lines:
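Recombinant human AurA activity read by fluorescence after mobility-shift separation of product from substrate; 1 hour incubation. Chemicals first run in duplicate at 25 uM, then concentration series to 50 uM if over threshold; fitted relative to DMSO.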

In test [3] the target is human Epidermal Growth Factor Receptor (EGFR), EGFR (gene 1956) (UniProt P00533). The experiment in a line: NVS_ENZ_hEGFR: NovaScreen (NVS) Enzymatic Assay for human Epidermal Growth Factor Receptor (EGFR) (AID 2283151). In a few lines:
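Cell-free kinase assay, fluorescence plus electrophoretic mobility shift separating substrate and product, read 1 hour after dosing; loss of signal vs DMSO. Duplicate screen at 25 uM, then concentration-response to 50 uM.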

Test [4] addresses human Fibroblast Growth Factor Receptor 1 (FGFR1), FGFR1 (gene 2260) (UniProt P11362). Briefly: NVS_ENZ_hFGFR1: NovaScreen (NVS) Enzymatic Assay for human Fibroblast Growth Factor Receptor 1 (FGFR1) (AID 2283159). Summed up:
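Cell-free recombinant kinase with fluorescent substrate, product separated by electrophoretic mobility shift; read 1 hour after dosing, loss of signal relative to DMSO. Initial screen in duplicate at 25 uM, actives followed in concentration series.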

The target of test [5] is Protein deacetylase HDAC6 (Homo sapiens) (UniProt Q9UBN7). The experiment in a line: NVS_ENZ_hHDAC6: NovaScreen (NVS) Enzymatic Assay for human Histone Deacetylase 6 (HDAC6) (AID 2283164). In a few lines:
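Concentration-response runs up to 50 uM followed a duplicate 25 uM single-point screen. Deacetylase activity of recombinant human HDAC6 read by fluorescence after 1 h, with mobility-shift separation of substrate and product; DMSO as baseline.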

Test [6] concerns the target human IkappaB Kinase alpha (IKKa), CHUK (gene 1147) (UniProt O15111). The experiment in a line: NVS_ENZ_hIKKa: NovaScreen (NVS) Enzymatic Assay for human IkappaB Kinase alpha (IKKa) (AID 2283167). Summed up: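 Compounds first run in duplicate at 25 uM, those meeting threshold (e.g. 30% inhibition) retested to maximum 50 uM. Enzyme activity of recombinant IKKa measured by fluorescence with electrophoretic mobility shift separation, 1 hour post-dosing, DMSO baseline.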

In test [7] the target is rat Monoamine Oxidase, MAO-B, Peripheral (MAOBP), Maob (gene 25750) (UniProt P19643). Briefly: NVS_ENZ_rMAOBP: NovaScreen (NVS) Enzymatic Assay for rat Monoamine Oxidase, MAO-B, Peripheral (MAOBP) (AID 2283242).
Test [8] concerns the target human Caspase 2 (CASP2), CASP2 (gene 835) (UniProt P42575). Briefly: NVS_ENZ_hCASP2: NovaScreen (NVS) Enzymatic Assay for human Caspase 2 (CASP2) (AID 2283135). In a few lines: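 Single-point duplicate testing at 25 uM preceded concentration series topping at 50 uM. Activity of the recombinant E. coli-derived protease was followed by fluorescent substrate cleavage 1 h post-dosing, relative to DMSO.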

For test [9], the target named is human Raf-1 Proto-Oncogene, serine/threonine Kinase (RAF1), RAF1 (gene 5894) (UniProt P04049). Briefly: NVS_ENZ_hRAF1: NovaScreen (NVS) Enzymatic Assay for human Raf-1 Proto-Oncogene, serine/threonine Kinase (RAF1) (AID 2283216). In a few lines:
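Single-point screening at 25 uM (duplicate), followed by singleton concentration-response to 50 uM maximum for chemicals exceeding threshold. Enzyme activity from fluorescent substrate-product mobility-shift separation after 1 h, relative to DMSO.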

The target in test [10] is human Tyrosine Protein Kinase Receptor Tie-2 (Tie2), TEK (gene 7010) (UniProt Q02763). The experiment in a line: NVS_ENZ_hTie2: NovaScreen (NVS) Enzymatic Assay for human Tyrosine Protein Kinase Receptor Tie-2 (Tie2) (AID 2283225). In a few lines: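 Substrate and product were separated by mobility shift and detected by fluorescence after a 1-hour reaction with recombinant Tie2. Chemicals passing a 25 uM single-point screen were titrated to a maximum of 50 uM. Results were normalized to DMSO baseline.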

Test [11] concerns the target rat Oxytocin Receptor (OXT), Oxtr (gene 25342) (UniProt P70536). Briefly: NVS_GPCR_rOXT: NovaScreen (NVS) G Protein-Coupled Receptor Assay for rat Oxytocin Receptor (OXT) (AID 2283330). Summed up:
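Binding to rat uterine membrane receptor was followed by scintillation counting of filter-trapped radioligand after 1 h. A 25 uM duplicate single-point screen preceded concentration series with a top of 50 uM. Signal loss was analysed relative to DMSO.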

Test [12] addresses human Phosphatase and Tensin Homolog (PTEN), PTEN (gene 5728) (UniProt P60484). The experiment in a line: NVS_ENZ_hPTEN: NovaScreen (NVS) Enzymatic Assay for human Phosphatase and Tensin Homolog (PTEN) (AID 2283203). In a few lines:
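Loss of fluorescent product signal after mobility-shift separation reports PTEN activity, recombinant human enzyme, 1 h after compound addition. Single 25 uM duplicate screen, then concentration-response on actives; DMSO baseline.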

For test [13], the target named is human Protein Tyrosine Phosphatase Non-receptor Type 2 (PTPN2), PTPN2 (gene 5771) (UniProt P17706). The experiment in a line: NVS_ENZ_hPTPN2: NovaScreen (NVS) Enzymatic Assay for human Protein Tyrosine Phosphatase Non-receptor Type 2 (PTPN2) (AID 2283207). Summed up:
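Activity measured as fluorescence after mobility-shift separation of substrate and product, 1 h after compound. Duplicate single-point 25 uM primary testing, concentration series for actives; inhibition scored as signal loss relative to DMSO baseline.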

The target in test [14] is human Matrix Metalloproteinase-1 (MMP1), MMP1 (gene 4312) (UniProt P03956). The experiment in a line: NVS_ENZ_hMMP1: NovaScreen (NVS) Enzymatic Assay for human Matrix Metalloproteinase-1 (MMP1) (AID 2283181). Summed up:
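Cell-free fluorescent substrate assay of human MMP1, read after 1 h. A single 25 uM duplicate screen was followed by concentration series to a maximum of 50 uM for actives meeting threshold; inhibition analysed against DMSO baseline.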

Test [15] deals with rat Monoamine Oxidase, MAO-A, Peripheral (MAOAP), gene 29253. The experiment in a line: NVS_ENZ_rMAOAP: NovaScreen (NVS) Enzymatic Assay for rat Monoamine Oxidase, MAO-A, Peripheral (MAOAP) (AID 2283237). Summed up: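 Scintillation counting tracked MAO-A activity in a cell-free rat liver mitochondrial membrane prep, read 1.17 hours after compound addition. Single-point duplicate testing at 25 uM preceded concentration-response follow-up; activity was fitted relative to DMSO.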

The target in test [16] is rat Monoamine Oxidase, MAO-B, Central (MAOBC), Maob (gene 25750) (UniProt P19643). The experiment in a line: NVS_ENZ_rMAOBC: NovaScreen (NVS) Enzymatic Assay for rat Monoamine Oxidase, MAO-B, Central (MAOBC) (AID 2283238). Summed up: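 Cell-free radiometric assay, rat brain lysate. Read-out: scintillation counts, 1.17 h post-dosing. Screen 25 uM in duplicate; actives (e.g. ≥30% inhibition) then singleton concentration-response, max 50 uM. Activity loss fitted relative to DMSO.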

Test [17] has as its system rat Monoamine Oxidase, MAO-A, Central (MAOAC), gene 29253. The experiment in a line: NVS_ENZ_rMAOAC: NovaScreen (NVS) Enzymatic Assay for rat Monoamine Oxidase, MAO-A, Central (MAOAC) (AID 2283243).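 Note: potency refers to inhibition seen as signal drop below DMSO baseline.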 In a few lines: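 Enzyme from rat brain, cell-free radiodetection format. Counts taken at 1.5 h; activity fitted against DMSO baseline, loss of signal marking inhibition. Confirmatory concentration series followed the 25 uM duplicate screen.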

Test [18] has as its target human p21 Activated Kinase 4 (PAK4), PAK4 (gene 10298) (UniProt O96013). The experiment in a line: NVS_ENZ_hPAK4: NovaScreen (NVS) Enzymatic Assay for human p21 Activated Kinase 4 (PAK4) (AID 2283189). Summed up: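 Extracted PAK4 enzyme activity read by fluorescence with mobility-shift separation 1 h after chemical addition. Duplicate single-concentration screen at 25 uM, DMSO as negative control.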

For test [19], the target named is rat Gamma-Aminobutyric Acid Type A Receptor BDZ, alpha 6 site (GABARa6), Gabra6 (gene 29708) (UniProt P30191). Briefly: NVS_LGIC_rGABARa6: NovaScreen (NVS) Ligand-Gated Ion Channel Assay for rat Gamma-Aminobutyric Acid Type A Receptor BDZ, alpha 6 site (GABARa6) (AID 2283339). Summed up: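 Actives from a 25 uM duplicate screen were retested in concentration series (max 50 uM). Specific radioligand displacement from rat cerebellar membranes was counted by filter-based scintillation at 1 h; DMSO served as baseline.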

Test [20] concerns the target human NIMA (Never In Mitosis Gene A)-Related Kinase 2 (NEK2), NEK2 (gene 4751) (UniProt P51955). The experiment in a line: NVS_ENZ_hNEK2: NovaScreen (NVS) Enzymatic Assay for human NIMA (Never In Mitosis Gene A)-Related Kinase 2 (NEK2) (AID 2283188). In a few lines: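 Compounds were first screened in duplicate at 25 uM, with actives followed up in concentration series. Recombinant NEK2 activity, cell-free, was read 1 h after dosing by fluorescence intensity after mobility-shift separation. Signal loss was scored against DMSO.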

Test [21] has as its target Voltage-dependent N-type calcium channel subunit alpha-1B (Rattus norvegicus) (UniProt Q02294). Briefly: NVS_IC_rCaChN: NovaScreen (NVS) Ion Channel Assay for rat Calcium Channel, Type N (CaChN) (AID 2283317).
Test [22] deals with Norway rat Vesicular Monoamine Transporter (VMAT2), neurotransmitter transporter, Slc18a2 (gene 25549) (UniProt Q01827). Briefly: NVS_TR_rVMAT2: NovaScreen (NVS) Transporter Assay for Norway rat Vesicular Monoamine Transporter (VMAT2), neurotransmitter transporter (AID 2283376).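 Note: actives lower the bound radioligand signal below the DMSO level.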 In a few lines:
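Filter-based scintillation counting of radioligand bound to rat forebrain-derived VMAT2 protein, cell-free, 1 h post-dose. Signal loss relative to DMSO control scored; single-concentration duplicate screen (25 uM) followed by concentration-response testing of actives.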

Broadly, the AC50 is the concentration giving half of the maximal activity seen.

Chain of human Caspase 2 (CASP2), CASP2 (gene 835) (P42575 whole entry, looked up): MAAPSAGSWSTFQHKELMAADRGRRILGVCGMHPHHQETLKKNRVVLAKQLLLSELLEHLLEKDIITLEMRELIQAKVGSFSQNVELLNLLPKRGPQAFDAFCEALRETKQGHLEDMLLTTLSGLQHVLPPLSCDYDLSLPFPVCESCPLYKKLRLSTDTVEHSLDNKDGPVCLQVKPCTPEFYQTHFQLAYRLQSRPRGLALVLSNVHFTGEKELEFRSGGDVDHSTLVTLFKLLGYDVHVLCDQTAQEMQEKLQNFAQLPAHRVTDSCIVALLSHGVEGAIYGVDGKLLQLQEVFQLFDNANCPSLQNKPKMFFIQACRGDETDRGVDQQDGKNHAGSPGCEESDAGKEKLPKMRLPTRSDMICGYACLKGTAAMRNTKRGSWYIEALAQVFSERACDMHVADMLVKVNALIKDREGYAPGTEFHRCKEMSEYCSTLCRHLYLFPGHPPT
Chain of human Epidermal Growth Factor Receptor (EGFR), EGFR (gene 1956) (P00533 whole entry, looked up): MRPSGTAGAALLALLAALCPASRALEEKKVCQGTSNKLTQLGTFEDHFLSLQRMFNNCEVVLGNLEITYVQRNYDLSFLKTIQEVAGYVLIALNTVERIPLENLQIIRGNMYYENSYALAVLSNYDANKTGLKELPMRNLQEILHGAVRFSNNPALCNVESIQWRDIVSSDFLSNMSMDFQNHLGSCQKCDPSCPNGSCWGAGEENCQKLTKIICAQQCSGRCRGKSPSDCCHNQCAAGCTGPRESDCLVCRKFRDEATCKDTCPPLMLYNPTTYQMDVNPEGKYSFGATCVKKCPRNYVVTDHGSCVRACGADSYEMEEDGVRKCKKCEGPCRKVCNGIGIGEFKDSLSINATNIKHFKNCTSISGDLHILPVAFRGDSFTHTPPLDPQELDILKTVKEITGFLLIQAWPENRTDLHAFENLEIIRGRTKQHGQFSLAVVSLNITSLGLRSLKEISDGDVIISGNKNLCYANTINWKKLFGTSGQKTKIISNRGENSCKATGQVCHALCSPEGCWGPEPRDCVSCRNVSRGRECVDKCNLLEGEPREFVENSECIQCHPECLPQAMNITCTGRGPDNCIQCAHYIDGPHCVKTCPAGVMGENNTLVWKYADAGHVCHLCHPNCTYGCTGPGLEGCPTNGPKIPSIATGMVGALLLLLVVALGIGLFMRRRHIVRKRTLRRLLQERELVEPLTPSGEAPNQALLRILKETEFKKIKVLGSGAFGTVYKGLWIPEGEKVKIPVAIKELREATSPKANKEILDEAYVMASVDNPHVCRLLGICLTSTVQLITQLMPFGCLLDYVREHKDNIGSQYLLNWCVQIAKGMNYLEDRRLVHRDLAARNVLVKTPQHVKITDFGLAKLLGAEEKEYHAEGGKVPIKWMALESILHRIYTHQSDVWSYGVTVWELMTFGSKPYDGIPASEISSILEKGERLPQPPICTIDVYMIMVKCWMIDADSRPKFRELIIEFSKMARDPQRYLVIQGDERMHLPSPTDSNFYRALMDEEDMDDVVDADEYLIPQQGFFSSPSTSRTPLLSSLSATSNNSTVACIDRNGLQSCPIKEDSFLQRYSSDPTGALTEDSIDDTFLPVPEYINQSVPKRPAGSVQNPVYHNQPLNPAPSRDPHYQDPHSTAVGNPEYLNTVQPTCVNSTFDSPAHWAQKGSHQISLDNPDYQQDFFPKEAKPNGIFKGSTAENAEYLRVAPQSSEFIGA
Chain of Protein deacetylase HDAC6 (Homo sapiens) (Q9UBN7 whole entry, looked up): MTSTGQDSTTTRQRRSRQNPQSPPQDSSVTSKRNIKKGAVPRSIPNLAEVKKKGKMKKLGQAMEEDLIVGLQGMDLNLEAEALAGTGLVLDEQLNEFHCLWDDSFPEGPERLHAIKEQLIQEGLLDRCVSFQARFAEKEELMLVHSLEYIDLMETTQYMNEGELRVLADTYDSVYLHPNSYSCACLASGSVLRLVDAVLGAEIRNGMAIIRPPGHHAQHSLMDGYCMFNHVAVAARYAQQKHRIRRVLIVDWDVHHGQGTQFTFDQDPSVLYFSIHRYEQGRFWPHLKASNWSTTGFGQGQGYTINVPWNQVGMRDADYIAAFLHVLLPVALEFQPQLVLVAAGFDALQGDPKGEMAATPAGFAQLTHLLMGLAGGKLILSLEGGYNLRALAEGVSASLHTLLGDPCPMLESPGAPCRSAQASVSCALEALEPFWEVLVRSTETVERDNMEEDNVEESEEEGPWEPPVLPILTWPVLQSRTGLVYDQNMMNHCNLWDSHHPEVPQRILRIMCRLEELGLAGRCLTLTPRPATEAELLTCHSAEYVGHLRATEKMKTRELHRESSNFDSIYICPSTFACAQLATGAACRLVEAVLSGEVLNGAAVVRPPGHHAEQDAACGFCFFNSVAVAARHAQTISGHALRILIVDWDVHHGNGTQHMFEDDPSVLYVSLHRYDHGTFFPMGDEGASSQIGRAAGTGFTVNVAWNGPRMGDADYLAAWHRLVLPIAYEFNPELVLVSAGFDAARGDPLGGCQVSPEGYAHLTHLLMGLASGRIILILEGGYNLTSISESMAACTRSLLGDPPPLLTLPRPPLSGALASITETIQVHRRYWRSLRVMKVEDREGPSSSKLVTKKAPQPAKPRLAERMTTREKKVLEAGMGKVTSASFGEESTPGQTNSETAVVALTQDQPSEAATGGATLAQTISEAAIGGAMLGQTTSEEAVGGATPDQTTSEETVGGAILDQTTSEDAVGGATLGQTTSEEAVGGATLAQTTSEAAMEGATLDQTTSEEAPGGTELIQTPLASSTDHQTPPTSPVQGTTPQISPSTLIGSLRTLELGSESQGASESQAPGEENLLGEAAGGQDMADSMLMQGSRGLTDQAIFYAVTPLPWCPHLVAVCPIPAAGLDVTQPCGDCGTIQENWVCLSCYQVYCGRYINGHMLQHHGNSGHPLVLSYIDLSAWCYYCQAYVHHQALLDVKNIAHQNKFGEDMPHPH
Chain of human Aurora Kinase A - serine/threonine-protein Kinase 6 (AurA), AURKA (gene 6790) (O14965 whole entry, looked up): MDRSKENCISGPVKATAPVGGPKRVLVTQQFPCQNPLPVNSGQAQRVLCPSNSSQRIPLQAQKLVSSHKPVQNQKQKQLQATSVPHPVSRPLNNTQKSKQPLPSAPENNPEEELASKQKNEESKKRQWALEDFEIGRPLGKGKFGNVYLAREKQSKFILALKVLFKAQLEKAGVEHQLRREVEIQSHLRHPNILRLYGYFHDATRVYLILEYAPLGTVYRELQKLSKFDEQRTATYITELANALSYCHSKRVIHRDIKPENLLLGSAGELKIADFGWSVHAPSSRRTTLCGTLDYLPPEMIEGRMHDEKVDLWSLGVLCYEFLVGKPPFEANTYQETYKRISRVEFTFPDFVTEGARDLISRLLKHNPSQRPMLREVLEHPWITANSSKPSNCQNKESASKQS
Chain of human AMP-activated Protein Kinase, alpha 1 (AMPKa1), PRKAA1 (gene 5562) (Q13131 whole entry, looked up): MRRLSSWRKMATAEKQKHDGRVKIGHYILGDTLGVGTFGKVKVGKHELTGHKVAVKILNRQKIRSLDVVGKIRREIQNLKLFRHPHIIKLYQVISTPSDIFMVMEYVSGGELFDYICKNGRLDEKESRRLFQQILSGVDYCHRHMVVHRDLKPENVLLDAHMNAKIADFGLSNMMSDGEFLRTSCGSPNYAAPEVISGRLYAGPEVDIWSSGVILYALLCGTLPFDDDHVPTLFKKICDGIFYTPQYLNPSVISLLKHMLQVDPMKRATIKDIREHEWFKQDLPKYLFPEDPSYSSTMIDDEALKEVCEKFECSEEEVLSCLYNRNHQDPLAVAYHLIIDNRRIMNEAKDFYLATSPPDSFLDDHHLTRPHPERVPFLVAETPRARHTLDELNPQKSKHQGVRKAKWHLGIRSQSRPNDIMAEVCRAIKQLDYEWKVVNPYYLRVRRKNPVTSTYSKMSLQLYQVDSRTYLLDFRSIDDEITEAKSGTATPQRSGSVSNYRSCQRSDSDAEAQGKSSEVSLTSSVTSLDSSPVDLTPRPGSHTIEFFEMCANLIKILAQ
Chain of human Tyrosine Protein Kinase Receptor Tie-2 (Tie2), TEK (gene 7010) (Q02763 whole entry, looked up): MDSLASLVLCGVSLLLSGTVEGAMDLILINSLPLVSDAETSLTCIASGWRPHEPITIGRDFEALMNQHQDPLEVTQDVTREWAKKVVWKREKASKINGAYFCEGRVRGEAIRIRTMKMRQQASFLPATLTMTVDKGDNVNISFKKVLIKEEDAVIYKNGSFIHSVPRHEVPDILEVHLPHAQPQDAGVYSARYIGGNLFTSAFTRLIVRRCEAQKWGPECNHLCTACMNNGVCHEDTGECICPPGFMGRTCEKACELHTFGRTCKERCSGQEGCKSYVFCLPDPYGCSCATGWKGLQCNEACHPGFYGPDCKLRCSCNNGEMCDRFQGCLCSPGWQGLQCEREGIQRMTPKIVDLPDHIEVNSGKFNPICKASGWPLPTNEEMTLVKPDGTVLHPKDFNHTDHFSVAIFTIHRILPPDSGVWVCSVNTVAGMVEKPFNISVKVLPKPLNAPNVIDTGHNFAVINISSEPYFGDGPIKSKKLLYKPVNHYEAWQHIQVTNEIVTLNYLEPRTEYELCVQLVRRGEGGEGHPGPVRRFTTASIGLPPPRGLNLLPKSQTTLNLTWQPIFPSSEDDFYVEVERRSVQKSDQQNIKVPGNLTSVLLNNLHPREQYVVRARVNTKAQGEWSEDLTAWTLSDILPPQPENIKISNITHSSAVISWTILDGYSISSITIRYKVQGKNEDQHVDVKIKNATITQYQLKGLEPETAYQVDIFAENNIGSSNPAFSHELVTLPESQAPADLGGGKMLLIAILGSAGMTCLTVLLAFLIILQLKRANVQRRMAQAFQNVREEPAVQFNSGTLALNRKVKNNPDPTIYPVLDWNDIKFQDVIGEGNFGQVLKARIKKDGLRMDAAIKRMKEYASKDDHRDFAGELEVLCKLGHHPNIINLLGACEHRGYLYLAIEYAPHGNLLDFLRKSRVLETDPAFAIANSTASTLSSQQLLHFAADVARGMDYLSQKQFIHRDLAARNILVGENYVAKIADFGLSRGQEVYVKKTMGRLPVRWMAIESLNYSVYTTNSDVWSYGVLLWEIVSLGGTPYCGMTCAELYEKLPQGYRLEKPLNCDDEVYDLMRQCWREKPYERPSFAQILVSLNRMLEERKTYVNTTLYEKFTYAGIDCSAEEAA

In the case of `CCCCCCCC/C=C\CCCCCCCC(=O)OC[C@@H](O)[C@H]1OC[C@H](O)[C@H]1O`, the call in test [1], in [2], in [3], in [4], in [5] and in test [6] was inactive. Further, in [7], the molecule was classed as inactive.

Take `O=C(O)CCN(C1(C(=O)NO)CCCC1)S(=O)(=O)c1ccc(Oc2ccc(F)cc2)cc1`: the call in test [8] was inactive.

Regarding `O=C(O)CCCCC(=O)O`, the molecule was called inactive in test [1] and in [9].

`CCN(CC)C(=O)c1cc(S(=O)(=O)Cc2ccccc2)c(N2CCC(c3ccccc3)CC2)cc1N(CC)CCN(C)C`: the figures for the AC50 in test [1] and in [11] were 34.9 µM (active) and 6.13 µM (active), respectively. The outcome in test [8] and in [10] was inactive.

As for `N[C@@H](Cc1c[nH]c2ccccc12)C(=O)O`, in test [8], the molecule was called inactive.

`O=C1CCC(N2C(=O)c3ccccc3C2=O)C(=O)N1` (stereo unspecified): the call in [8] was inactive.

Take `O=C(O)c1[nH]n(-c2ccc(S(=O)(=O)O)cc2)c(=O)c1N=Nc1ccc(S(=O)(=O)O)cc1`: the molecule was classed as inactive in test [8] and in test [3].

Regarding `O=C(O)C1(C(=O)Nc2ccc(Cl)cc2Cl)CC1`, the AC50 is 7.12 µM (active) in test [1], 16.3 µM (active) in test [2], 3.91 µM (active) in test [12] and 10.1 µM (active) in test [13]. Further, the outcome in [10] was inactive.

As for `CCCCCCCCCCCCc1ccccc1`, the molecule was called inactive in test [1] and in test [5].

With `O=[N+]([O-])c1ccc(O)cc1`, in test [8], the outcome was inactive. For the same molecule, the concentration at half-maximal activity (AC50) in test [14] was 16.9 µM (active); in test [15], 19.2 µM (active); in test [16], 18.1 µM (active); in test [7] it was 39.1 µM (active); in [17], 16.6 µM (active).

Consider `CCCC(CCC)C(=O)O`, for which the molecule was classed as inactive in [8], in test [2], in test [3], in test [4], in test [5] and in [6]. The molecule was called inactive in test [18], in [13] and in test [19].

With `Cc1ccc2ncccc2c1`, the result in test [3], in test [20] and in test [9] was inactive.

For `CCOC(=O)c1ccc(O)cc1`, the call in [8] and in [16] was inactive.

On to `Cc1nc(C)nc(N2C[C@@H](C)N(c3ccnc([C@@H](C)O)n3)[C@@H](C)C2)n1`, for which the molecule was classed as inactive in test [8] and in test [12].

For the molecule `CC(C)COC(=O)CCCCC(=O)OCC(C)C`, the molecule was called inactive in [8] and in [21].

As to `CO[C@H]1/C=C/O[C@@]2(C)Oc3c(C)c(O)c4c(O)c(c(/C=N/N5CCN(C)CC5)c(O)c4c3C2=O)NC(=O)/C(C)=C\C=C\[C@H](C)[C@H](O)[C@@H](C)[C@@H](O)[C@@H](C)[C@H](OC(C)=O)[C@@H]1C`, the molecule was classed as inactive in [8] and in test [22].
